# Assay results as given in the supplement of paper PMC6411743.
# ± gives the standard deviation of the averaged measurements. The full data set covers some 6,200 targets. This sample favours those with the largest changes.
# Key:
# Assay in all cases: NP40-soluble protein abundance relative to vehicle (solubility fold change) (ratio); higher = more soluble protein in presence of AMP-PNP
# [1] = target: T1, A0A087WUT6|O60841 (UniProt O60841)
# T1 sequence (whole entry): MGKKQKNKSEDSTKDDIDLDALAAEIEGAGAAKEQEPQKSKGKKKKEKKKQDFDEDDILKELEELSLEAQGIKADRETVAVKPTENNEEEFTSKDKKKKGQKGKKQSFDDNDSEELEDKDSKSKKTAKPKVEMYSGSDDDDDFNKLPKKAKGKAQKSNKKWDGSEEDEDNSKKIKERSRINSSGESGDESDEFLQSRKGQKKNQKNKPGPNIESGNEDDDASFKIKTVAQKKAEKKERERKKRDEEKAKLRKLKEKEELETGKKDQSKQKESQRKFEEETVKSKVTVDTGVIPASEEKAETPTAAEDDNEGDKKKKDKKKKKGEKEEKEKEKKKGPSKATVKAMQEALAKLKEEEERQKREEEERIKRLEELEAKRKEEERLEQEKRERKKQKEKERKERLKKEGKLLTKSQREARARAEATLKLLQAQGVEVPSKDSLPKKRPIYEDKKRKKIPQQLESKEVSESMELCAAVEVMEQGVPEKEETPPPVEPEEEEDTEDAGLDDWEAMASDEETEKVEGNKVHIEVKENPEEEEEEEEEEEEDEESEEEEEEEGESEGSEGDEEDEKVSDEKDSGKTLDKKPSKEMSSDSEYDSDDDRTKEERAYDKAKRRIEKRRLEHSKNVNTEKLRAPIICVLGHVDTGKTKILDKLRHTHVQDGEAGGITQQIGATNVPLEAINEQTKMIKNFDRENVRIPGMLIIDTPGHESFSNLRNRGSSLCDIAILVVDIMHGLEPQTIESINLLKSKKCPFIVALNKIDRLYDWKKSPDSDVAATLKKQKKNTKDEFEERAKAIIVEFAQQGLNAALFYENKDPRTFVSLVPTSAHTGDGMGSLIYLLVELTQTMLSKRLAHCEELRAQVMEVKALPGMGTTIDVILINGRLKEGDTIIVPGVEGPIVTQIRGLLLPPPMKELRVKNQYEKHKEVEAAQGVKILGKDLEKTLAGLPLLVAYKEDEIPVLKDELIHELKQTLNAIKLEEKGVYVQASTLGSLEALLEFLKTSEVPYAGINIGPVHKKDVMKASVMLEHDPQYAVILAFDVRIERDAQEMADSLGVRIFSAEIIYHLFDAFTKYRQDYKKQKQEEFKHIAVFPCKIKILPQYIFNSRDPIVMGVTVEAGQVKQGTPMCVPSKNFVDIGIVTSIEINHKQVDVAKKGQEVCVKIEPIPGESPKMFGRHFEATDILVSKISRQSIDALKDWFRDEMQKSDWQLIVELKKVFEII
# Method in brief: (§1)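 Values are fold changes against the detergent-processed vehicle, based on vsn-normalised intensities. Jurkat crude lysate was treated at eight concentrations from 0.1 to 10 mM (10 min at room temperature, then 3 min at 37 °C), solubilised with 0.8% NP40 and benzonase, ultracentrifuged and analysed by TMT-labelled LC-MS/MS over three independent experiments.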
# [2] = target: T2, A0A087WUU7|Q96GX5|Q96GX5-3|Q96GX5-2 (UniProt Q96GX5)
# T2 sequence (whole entry): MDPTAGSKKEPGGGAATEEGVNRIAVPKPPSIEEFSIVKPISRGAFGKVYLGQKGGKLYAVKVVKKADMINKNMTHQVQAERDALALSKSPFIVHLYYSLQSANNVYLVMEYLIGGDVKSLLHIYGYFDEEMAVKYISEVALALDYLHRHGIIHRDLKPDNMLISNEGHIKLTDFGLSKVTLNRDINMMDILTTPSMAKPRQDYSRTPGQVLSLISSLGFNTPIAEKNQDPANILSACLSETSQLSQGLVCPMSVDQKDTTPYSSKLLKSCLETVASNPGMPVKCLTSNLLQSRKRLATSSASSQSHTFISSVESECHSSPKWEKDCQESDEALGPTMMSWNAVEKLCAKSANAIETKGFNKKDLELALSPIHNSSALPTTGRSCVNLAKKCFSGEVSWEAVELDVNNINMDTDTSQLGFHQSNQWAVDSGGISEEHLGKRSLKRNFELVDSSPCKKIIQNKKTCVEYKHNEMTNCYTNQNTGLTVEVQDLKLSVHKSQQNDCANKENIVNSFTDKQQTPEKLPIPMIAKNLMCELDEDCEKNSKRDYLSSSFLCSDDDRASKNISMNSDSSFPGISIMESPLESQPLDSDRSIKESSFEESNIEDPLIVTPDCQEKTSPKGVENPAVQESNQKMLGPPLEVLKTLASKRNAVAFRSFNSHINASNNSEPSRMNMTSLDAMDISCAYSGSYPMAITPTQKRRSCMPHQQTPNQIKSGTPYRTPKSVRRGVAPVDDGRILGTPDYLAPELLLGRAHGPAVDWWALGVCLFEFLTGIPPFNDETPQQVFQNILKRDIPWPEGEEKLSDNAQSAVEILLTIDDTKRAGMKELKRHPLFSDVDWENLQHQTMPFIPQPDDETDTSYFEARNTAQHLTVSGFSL
# Method in brief: as §1
# [3] = target: T3, A0A087WV73|P46087|P46087-2|P46087-4 (UniProt P46087)
# T3 sequence (whole entry): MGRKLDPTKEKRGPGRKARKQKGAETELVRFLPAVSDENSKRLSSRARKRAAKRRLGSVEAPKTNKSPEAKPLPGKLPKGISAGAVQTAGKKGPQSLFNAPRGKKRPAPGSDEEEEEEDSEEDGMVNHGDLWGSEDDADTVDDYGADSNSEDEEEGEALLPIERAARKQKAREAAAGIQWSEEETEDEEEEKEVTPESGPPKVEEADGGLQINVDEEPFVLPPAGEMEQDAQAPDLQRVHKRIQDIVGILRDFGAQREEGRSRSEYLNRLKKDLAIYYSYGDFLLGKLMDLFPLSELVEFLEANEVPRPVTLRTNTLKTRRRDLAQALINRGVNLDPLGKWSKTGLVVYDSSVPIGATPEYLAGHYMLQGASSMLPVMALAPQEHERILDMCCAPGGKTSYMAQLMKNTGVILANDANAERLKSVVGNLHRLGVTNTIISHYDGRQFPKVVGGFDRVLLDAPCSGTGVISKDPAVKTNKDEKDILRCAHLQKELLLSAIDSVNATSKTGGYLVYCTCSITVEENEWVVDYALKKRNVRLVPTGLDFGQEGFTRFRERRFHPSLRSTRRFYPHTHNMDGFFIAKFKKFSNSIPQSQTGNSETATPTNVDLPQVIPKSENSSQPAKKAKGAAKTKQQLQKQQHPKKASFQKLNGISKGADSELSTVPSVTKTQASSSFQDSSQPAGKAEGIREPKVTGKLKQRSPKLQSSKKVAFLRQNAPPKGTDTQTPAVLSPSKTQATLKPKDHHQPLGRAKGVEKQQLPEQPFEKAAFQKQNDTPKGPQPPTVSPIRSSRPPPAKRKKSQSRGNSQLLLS
# Method in brief: as §1
# [4] = target: A0A087WW88|Q9UQN3 (UniProt Q9UQN3)
# Method in brief: as §1
# [5] = target: T4, A0A087WWS1|Q96FV9 (UniProt Q96FV9)
# T4 sequence (whole entry): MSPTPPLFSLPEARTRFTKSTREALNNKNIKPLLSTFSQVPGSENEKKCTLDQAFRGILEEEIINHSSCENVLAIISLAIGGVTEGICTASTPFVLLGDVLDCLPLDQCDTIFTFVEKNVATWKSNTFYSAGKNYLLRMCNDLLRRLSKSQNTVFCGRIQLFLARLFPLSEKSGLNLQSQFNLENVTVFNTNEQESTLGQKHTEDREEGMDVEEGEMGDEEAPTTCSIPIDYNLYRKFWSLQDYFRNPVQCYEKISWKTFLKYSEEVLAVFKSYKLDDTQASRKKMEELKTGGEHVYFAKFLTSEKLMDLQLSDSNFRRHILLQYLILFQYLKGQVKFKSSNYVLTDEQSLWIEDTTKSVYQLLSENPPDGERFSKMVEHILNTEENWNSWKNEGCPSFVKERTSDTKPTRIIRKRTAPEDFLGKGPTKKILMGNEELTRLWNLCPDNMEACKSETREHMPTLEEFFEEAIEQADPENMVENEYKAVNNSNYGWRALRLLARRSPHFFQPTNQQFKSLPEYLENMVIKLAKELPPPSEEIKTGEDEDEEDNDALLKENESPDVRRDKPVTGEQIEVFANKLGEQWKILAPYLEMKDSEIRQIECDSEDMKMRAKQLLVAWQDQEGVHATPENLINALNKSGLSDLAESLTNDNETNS
# Method in brief: as §1
# Sequence of A0A087WW88|Q9UQN3 (Q9UQN3 whole entry, one chain of several): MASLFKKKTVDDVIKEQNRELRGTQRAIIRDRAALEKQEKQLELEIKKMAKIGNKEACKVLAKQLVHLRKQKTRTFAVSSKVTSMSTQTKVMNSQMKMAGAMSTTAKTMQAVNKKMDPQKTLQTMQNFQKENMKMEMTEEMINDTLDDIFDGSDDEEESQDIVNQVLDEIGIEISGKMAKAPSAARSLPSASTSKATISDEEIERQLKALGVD
compound,measurement,setting,value
Nc1ncnc2c1ncn2[C@@H]1O[C@H](COP(=O)(O)OP(=O)(O)NP(=O)(O)O)[C@@H](O)[C@H]1O [adenylyl imidodiphosphate],NP40-soluble protein abundance,[1]; concentration: 6mM,1.01 ± 0.033
same,NP40-soluble protein abundance,[1]; concentration: 8mM,1.004 ± 0.0073
same,NP40-soluble protein abundance,[1]; concentration: 10mM,0.997 ± 0.035
same,NP40-soluble protein abundance,[2]; concentration: 1mM,1.01 ± 0.02
same,NP40-soluble protein abundance,[2]; concentration: 2mM,1.07 ± 0.036
same,NP40-soluble protein abundance,[2]; concentration: 4mM,1.01 ± 0.044
same,NP40-soluble protein abundance,[2]; concentration: 6mM,0.976 ± 0.023
same,NP40-soluble protein abundance,[2]; concentration: 8mM,0.967 ± 0.011
same,NP40-soluble protein abundance,[2]; concentration: 10mM,0.991 ± 0.04
same,NP40-soluble protein abundance,[3]; concentration: 1mM,1.04 ± 0.038
same,NP40-soluble protein abundance,[3]; concentration: 2mM,1.12 ± 0.068
same,NP40-soluble protein abundance,[3]; concentration: 4mM,1.17 ± 0.05
same,NP40-soluble protein abundance,[3]; concentration: 6mM,1.28 ± 0.067
same,NP40-soluble protein abundance,[3]; concentration: 8mM,1.34 ± 0.094
same,NP40-soluble protein abundance,[3]; concentration: 10mM,1.43 ± 0.093
same,NP40-soluble protein abundance,[4]; concentration: 1mM,1.03 ± 0.024
same,NP40-soluble protein abundance,[4]; concentration: 2mM,1.03 ± 0.0098
same,NP40-soluble protein abundance,[4]; concentration: 4mM,1.03 ± 0.03
same,NP40-soluble protein abundance,[4]; concentration: 6mM,1.04 ± 0.018
same,NP40-soluble protein abundance,[4]; concentration: 8mM,1.03 ± 0.042
same,NP40-soluble protein abundance,[4]; concentration: 10mM,1.03 ± 0.014
same,NP40-soluble protein abundance,[5]; concentration: 1mM,1.35 ± 0.15
same,NP40-soluble protein abundance,[5]; concentration: 2mM,1.52 ± 0.22
same,NP40-soluble protein abundance,[5]; concentration: 4mM,1.64 ± 0.29
same,NP40-soluble protein abundance,[5]; concentration: 6mM,1.86 ± 0.46
same,NP40-soluble protein abundance,[5]; concentration: 8mM,1.96 ± 0.56
same,NP40-soluble protein abundance,[5]; concentration: 10mM,2.2 ± 0.76
